Inconclusive results are not listed. Calls of active or inactive are those of the source. Unless noted, the call rests on the fitted dose curve; in most records, active means well fitted curve in either direction with a large enough effect (not every such curve was filed as active); inconclusive means small, poorly fitted or top-dose-only effect, or another doubt; inactive means flat fitted curve, though single readings scatter.

Assay [1] addresses Lysosomal acid glucosylceramidase (Homo sapiens) (UniProt P04062). The assay can be described thus: Glucocerebrosidase-p2 (AID 348; in the data active means potency below about 10 µM; further: potency means the concentration at half of the fitted maximal effect). The conditions noted are these: purified GBA, blue fluorogenic substrate, 40 min. In short, it runs like this:
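Normal human glucocerebrosidase (0.2 nM) with blue fluorogenic substrate (80 uM final) in citrate/phosphate pH 5.9 with 10mM sodium taurocholate, 0.01% tween-20; 40 min RT, NaOH/glycine stop; fluorescence Ex 365/Em 440; AC50 from a titration from 0.6 nM upwards.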

Assay [2] in a line: AP1 Signaling Pathway (AID 357). Further: on the % scale 0 is the no-effect control and ±100 the full control effect. The conditions noted are these: ME-180 AP-1-bla reporter, EGF-induced, beta-lactamase ratio, 5 h; series mostly up to 17.2 µM. In short, it runs like this: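 Cells are seeded overnight, exposed to compound titrations and an EC50 level of EGF for 5 hours at 37 °C, then loaded with CCF4 dye for 2.5 hours. Beta-lactamase activity under the AP-1 element is read as a blue/green ratio.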

The target of assay [3] is Cytochrome P450 1A2 (Homo sapiens) (UniProt P05177). The assay can be described thus: p450-cyp1a2 (AID 410; calls by dose curve; further: potency means the concentration at half of the fitted maximal effect;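 on activity change, negative = inhibition: -100% = full effect of reference inhibitor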). The settings on record: recombinant CYP1A2, luciferin-ME demethylation, luminescence; series mostly up to 25.6 µM. In short, it runs like this: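 Read-out is luminescence from luciferin produced by CYP1A2 demethylation of Luciferin-ME (100uM, at Km). Detection reagent stopped the 60 min NADPH-dependent reaction; signals were normalized to 57 uM furafylline.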
Sequence of Cytochrome P450 1A2 (Homo sapiens) (P05177 whole entry, looked up): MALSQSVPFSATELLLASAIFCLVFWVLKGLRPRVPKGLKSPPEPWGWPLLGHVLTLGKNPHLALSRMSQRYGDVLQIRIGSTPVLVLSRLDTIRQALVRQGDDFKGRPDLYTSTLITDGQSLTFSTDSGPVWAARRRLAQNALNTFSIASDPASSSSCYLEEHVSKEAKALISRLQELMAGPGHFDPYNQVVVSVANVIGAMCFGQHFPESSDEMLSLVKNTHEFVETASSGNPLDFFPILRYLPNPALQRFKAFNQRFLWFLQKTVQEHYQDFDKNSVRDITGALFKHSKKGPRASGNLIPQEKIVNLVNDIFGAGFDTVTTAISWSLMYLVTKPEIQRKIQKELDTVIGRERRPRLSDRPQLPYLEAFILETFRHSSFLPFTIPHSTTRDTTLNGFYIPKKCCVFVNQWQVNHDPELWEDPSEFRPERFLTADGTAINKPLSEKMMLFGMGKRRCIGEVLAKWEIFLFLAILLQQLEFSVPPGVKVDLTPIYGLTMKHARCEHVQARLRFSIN

Assay [4] can be described thus: Stat Signaling Pathway (AID 446).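 Further: ME-180 cervical cancer cells given 40 pM IL-6 alongside compound; SIE-controlled beta-lactamase reporter measured as 460/530 nm FRET emission ratio; on the % scale 0 is the no-effect control and ±100 the full control effect.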 The conditions noted are these: ME-180 (cervical carcinoma) SIE beta-lactamase reporter, IL-6 stimulated, 5 h; series mostly up to 17.2 µM. In short, it runs like this:
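FRET read-out (405 nm excitation, 460/530 nm emission) of a beta-lactamase reporter under a STAT-inducible element in ME-180 cervical carcinoma cells. Cells with compound receive 40 pM IL-6 for 5 h. Values are normalised to AC90 stimulation and AC90 JAK-inhibitor controls.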

In assay [5] the target is Glucocorticoid receptor (Homo sapiens) (UniProt P04150). The assay can be described thus: GR-EFC Redistribution (AID 451; calls by dose curve; further: potency means the concentration at half of the fitted maximal effect). The settings on record: CHO-K1 GR-EFC translocation, beta-gal luminescence, 2 h. In short, it runs like this: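 Translocation of GR-ED fusion to nuclear EA restores b-gal, read by luminescence after 1 h room-temperature detection. Engineered CHO-K1 biosensor cells, 1,000/well, exposed 2 h at 37 C to titrations up to 46 uM final.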
Sequence of Glucocorticoid receptor (Homo sapiens) (P04150 whole entry, looked up, the tested form may be a part): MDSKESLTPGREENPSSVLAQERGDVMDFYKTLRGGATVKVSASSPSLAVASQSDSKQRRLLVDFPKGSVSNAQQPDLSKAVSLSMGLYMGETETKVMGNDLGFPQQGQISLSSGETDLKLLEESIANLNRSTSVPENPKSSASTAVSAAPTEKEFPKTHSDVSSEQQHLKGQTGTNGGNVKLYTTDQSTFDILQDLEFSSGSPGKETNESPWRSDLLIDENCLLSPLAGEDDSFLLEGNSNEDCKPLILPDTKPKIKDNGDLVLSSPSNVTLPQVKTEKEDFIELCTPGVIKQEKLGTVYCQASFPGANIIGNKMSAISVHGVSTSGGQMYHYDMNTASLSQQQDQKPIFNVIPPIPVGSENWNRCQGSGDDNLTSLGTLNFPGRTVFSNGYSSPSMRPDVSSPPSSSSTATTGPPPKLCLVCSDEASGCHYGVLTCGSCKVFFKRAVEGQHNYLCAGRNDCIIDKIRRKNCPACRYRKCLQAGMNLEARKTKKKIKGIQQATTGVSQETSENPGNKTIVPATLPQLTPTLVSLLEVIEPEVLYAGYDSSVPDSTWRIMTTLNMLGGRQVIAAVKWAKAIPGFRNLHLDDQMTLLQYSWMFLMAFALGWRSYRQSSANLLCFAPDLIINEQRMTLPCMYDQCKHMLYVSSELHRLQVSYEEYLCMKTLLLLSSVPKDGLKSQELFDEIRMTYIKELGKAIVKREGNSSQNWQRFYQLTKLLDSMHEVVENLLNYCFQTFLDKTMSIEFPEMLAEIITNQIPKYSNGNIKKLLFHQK

For assay [6], the target named is Mitogen-activated protein kinase 10 (Mus musculus) (UniProt Q61831). The assay can be described thus: JNK3 AlphaScreen Assay (AID 530).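 Further: kinase came from lysate of stimulated human HepG2 cells; signal reports phosphorylation of biotinylated GST-cJun 1-79 at Ser73 with 10 µM ATP; on the % scale 0 is the no-effect control and ±100 the full control effect.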 The settings on record: JNK3 lysate, c-Jun phosphorylation; series mostly up to 57.1 µM. In short, it runs like this:
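Kinase buffer: 20 mM Tris-HCl pH 7.6, 10 mM MgCl2, 1 mM DTT, 0.1 mM Na3VO4, 0.01% Tween-20; ATP 10 uM. Substrate biotin-GST-cJun(1-79), enzyme from activated HepG2 lysates. Detection by Ser73 phospho-antibody AlphaScreen.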
For orientation: Bead proximity is the source of the signal in Alpha formats.

Assay [7] deals with 3',5'-cyclic-AMP phosphodiesterase 4B (Homo sapiens) (UniProt Q07343). Briefly: qHTS Assay for Inhibitors of PDE-IV (AID 607; active means well fitted activation curve with a large enough effect in the main read-out, with a control signal flat, not every such curve was filed as active; further: % of control where 0% means no effect). The settings on record: HEK293 ACTOne CNG channel cells, membrane potential fluorescence; series mostly up to 22.9 µM. In short, it runs like this:
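Cell-based read-out of cAMP via a modified cyclic nucleotide-gated channel and membrane potential dye (535/590 nm) in HEK293 cells expressing PDE4 endogenously. Compounds tested up to 22.9 uM final; 100 uM RO 20-1724 reference.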
(In general: qHTS replaces the single test concentration by a dilution series.)

In assay [8] the target is Cytochrome P450 3A4 (Homo sapiens) (UniProt P08684). The assay can be described thus: qHTS Assay for Activators of Cytochrome P450 3A4 (AID 885; active means well fitted curve in the direction sought with a large enough effect; an effect the other way counts as inactive or inconclusive; further: nearly all actives have a fitted effect of over 65% in size; further: potency means the concentration at half of the fitted maximal effect). The settings on record: recombinant CYP3A4, Luciferin-PPXE luminescence, 60 min; series mostly up to 57.1 µM. In short, it runs like this: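 Luminescent readout of luciferin formed from 25 uM Luciferin-PPXE (KM level) by 20 nM CYP3A4 in 200 mM KPO4, with 60 min NADPH-driven reaction at room temperature after 10 min compound exposure. Ketoconazole (57 uM) defined 100% inhibition.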
Sequence of Cytochrome P450 3A4 (Homo sapiens) (P08684 whole entry, looked up): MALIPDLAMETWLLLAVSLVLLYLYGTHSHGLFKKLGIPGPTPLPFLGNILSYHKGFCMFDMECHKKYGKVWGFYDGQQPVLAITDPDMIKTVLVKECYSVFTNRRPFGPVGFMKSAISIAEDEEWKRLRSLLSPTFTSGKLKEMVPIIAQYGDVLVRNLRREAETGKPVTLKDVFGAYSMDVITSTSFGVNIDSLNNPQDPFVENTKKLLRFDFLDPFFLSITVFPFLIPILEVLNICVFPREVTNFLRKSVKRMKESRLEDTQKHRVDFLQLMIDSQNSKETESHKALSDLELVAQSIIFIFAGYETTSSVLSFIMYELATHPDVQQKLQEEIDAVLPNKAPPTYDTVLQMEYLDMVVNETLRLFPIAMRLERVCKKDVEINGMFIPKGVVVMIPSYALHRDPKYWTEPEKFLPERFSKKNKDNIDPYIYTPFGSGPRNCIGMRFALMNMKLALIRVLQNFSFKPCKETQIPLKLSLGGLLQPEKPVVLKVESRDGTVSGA

The nature of assay [9]: qHTS Assay for Lipid Storage Modulators (AID 1519; calls by dose curve). The settings on record: Drosophila S3 cells, BODIPY lipid droplet/cell ratio, laser cytometry, cells loaded with oleic acid; for activity change, negative = inhibition: at 57.5 µM (top of the series). In short, it runs like this: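 Cells seeded at 5,000 per well were treated with compounds over a concentration series and loaded with oleic acid (400 uM, as added). Lipid droplet fluorescence (488 nm excitation, 500-530 nm channel) was read by laser-scanning cytometry and normalized to 20 uM Triacsin C.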

Assay [10] is described as follows: Primary qHTS for small molecule stabilizers of the endoplasmic reticulum resident proteome: Secreted ER Calcium Modulated Protein (SERCaMP) assay (AID 1508630; active means well fitted curve in the direction sought with a large enough effect; an effect the other way counts as inactive or inconclusive; further: on the % scale 0 is the no-effect control and ±100 the full control effect). The settings on record: SH-SY5Y GLuc-SERCaMP (Gaussia luciferase released on ER calcium loss) secretion, thapsigargin, luminescence; series mostly up to 38.4 µM. In short, it runs like this:
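The SH-SY5Y reporter protocol was run at 3 concentrations up to 38.3 uM (primary) or 11 concentrations (follow-up): 16 h compound, 100 nM thapsigargin for 4 h, then extracellular luciferase luminescence.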

A short description of assay [11]: NFAT Signaling Pathway (AID 444). The conditions noted are these: Jurkat NFAT-bla M1, carbachol, beta-lactamase ratio, 5 h; at 7.69 µM (top of the series). In short, it runs like this: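 Read-out: CCF4 FRET ratio (460 nm/530 nm) after 1 h RT dye loading, used for %activity and AC50 from titration series. Cells: Jurkat NFAT-β-lactamase/M1 line, treated with compound plus 1 uM carbachol for 5 h, 37 °C.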

Assay [12] has as its target Glucocorticoid receptor (Homo sapiens) (UniProt P04150). Briefly: GR-GFP Redistribution (AID 450;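 active means compounds whose dose series gives a full or clear partial fitted curve of increased nuclear translocation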; further: potency means the concentration at half of the fitted maximal effect). The settings on record: U2OS GR-GFP nuclear translocation, laser cytometry, 2 h.
In assay [13] the target is Cytochrome P450 3A4 (Homo sapiens) (UniProt P08684). The assay can be described thus: qHTS Assay for Inhibitors and Substrates of Cytochrome P450 3A4 (AID 884; active means well fitted curve in the direction sought with a large enough effect; an effect the other way counts as inactive or inconclusive; further: nearly all actives have a fitted effect of over 50% in size; further: potency means the concentration at half of the fitted maximal effect). The conditions noted are these: recombinant CYP3A4, Luciferin-PPXE luminescence; series mostly up to 57.1 µM. In short, it runs like this: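 Luminescent readout of luciferin produced by CYP3A4 (20 nM) dealkylation of Luciferin-PPXE, 25 uM (its KM). NADPH-driven reaction ran 60 min at RT after 10 min compound preincubation; data scaled to 57 uM ketoconazole as 100% inhibition.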

The nature of assay [14]: Confirmation and Secondary Assay for Modulators of Hemoglobin Beta Chain Splicing at IVS2 654 locus (AID 910; active means well fitted curve in the direction sought with a large enough effect; an effect the other way counts as inactive or inconclusive;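 further: HeLa cells stably carrying EGFP split by mutant beta-globin IVS2-654 intron; per-well total GFP intensity by laser scanning cytometry after 2-day treatment; % of control where 0% means no effect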). The conditions noted are these: HeLa EGFP-654 splicing reporter, GFP fluorescence, 48 h; series mostly up to 46.1 µM. In short, it runs like this: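 Readout: per-well total peak green fluorescence (488 nm ex, 500–520 nm em) from objects 5–250 µm, reflecting correct splicing of an EGFP-654 reporter. Compounds were applied for 2 days at 37 °C to overnight-plated HeLa EGFP-654 cells; controls were DMSO and 500 nM IVS2-654 PNA.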

The target in assay [15] is Ubiquitin carboxyl-terminal hydrolase 1 (Homo sapiens) (UniProt O94782). Briefly: Inhibitors of USP1/UAF1: Pilot qHTS (AID 504865; active means well fitted curve in the direction sought with a large enough effect; an effect the other way counts as inactive or inconclusive;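 further: rhodamine fluorescence freed from ubiquitin-rhodamine substrate followed over time; top concentration of the series differs between compounds; on the % scale 0 is the no-effect control and ±100 the full control effect; nearly all actives have a fitted effect of over 35% in size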). The conditions noted are these: purified USP1/UAF1, Ub-rhodamine cleavage fluorescence; series mostly up to 114 µM. In short, it runs like this: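 USP1/UAF1 complex (1nM) preincubated with compound 15 min at room temperature, then Ub-Rho substrate (150nM final) added. Fluorescence read kinetically at 480/540 nm, 6 reads every 60 seconds. Buffer: 50mM HEPES pH 7.8, 0.5mM EDTA, 0.1 mg/ml BSA, 1mM TCEP, 0.01% Tween-20.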
Sequence of Ubiquitin carboxyl-terminal hydrolase 1 (Homo sapiens) (O94782 whole entry, looked up): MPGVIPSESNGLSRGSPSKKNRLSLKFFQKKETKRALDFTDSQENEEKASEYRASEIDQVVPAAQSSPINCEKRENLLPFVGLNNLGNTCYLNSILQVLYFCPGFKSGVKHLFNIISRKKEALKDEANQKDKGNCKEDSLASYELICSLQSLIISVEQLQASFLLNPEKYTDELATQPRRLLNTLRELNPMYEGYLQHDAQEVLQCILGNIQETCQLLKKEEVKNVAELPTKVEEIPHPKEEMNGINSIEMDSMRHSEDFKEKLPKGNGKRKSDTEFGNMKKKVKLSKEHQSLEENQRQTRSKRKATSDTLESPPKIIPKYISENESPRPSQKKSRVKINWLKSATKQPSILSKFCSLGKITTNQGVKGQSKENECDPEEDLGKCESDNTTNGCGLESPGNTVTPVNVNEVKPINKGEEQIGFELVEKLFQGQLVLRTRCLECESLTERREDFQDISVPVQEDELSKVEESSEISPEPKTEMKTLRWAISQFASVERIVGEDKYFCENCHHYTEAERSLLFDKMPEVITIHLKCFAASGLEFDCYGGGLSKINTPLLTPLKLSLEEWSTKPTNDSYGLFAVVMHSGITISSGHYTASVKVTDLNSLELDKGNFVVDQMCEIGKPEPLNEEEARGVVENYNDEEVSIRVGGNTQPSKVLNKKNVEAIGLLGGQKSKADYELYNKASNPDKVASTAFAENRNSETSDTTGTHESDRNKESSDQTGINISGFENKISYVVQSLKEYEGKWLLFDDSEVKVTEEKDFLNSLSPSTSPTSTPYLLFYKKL

Setting [16] is: measured here: cell count channel max response.
The mark [17] stands for this setting: measured here: lipid channel max response.

Sequence of Lysosomal acid glucosylceramidase (Homo sapiens) (P04062 whole entry, looked up): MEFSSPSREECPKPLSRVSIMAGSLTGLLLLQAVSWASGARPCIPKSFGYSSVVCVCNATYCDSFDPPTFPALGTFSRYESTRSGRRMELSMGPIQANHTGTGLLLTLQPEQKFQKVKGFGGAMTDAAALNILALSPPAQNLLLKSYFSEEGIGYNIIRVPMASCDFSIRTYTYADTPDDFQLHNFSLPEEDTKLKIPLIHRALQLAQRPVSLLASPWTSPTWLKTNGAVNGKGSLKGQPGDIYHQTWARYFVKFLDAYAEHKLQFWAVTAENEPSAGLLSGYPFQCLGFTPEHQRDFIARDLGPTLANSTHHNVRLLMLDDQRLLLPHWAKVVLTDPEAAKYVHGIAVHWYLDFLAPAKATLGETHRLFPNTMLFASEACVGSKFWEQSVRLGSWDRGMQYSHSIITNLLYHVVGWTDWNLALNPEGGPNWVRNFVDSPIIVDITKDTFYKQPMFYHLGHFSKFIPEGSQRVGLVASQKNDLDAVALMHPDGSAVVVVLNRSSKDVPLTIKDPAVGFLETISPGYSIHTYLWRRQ
Sequence of 3',5'-cyclic-AMP phosphodiesterase 4B (Homo sapiens) (Q07343 whole entry, looked up): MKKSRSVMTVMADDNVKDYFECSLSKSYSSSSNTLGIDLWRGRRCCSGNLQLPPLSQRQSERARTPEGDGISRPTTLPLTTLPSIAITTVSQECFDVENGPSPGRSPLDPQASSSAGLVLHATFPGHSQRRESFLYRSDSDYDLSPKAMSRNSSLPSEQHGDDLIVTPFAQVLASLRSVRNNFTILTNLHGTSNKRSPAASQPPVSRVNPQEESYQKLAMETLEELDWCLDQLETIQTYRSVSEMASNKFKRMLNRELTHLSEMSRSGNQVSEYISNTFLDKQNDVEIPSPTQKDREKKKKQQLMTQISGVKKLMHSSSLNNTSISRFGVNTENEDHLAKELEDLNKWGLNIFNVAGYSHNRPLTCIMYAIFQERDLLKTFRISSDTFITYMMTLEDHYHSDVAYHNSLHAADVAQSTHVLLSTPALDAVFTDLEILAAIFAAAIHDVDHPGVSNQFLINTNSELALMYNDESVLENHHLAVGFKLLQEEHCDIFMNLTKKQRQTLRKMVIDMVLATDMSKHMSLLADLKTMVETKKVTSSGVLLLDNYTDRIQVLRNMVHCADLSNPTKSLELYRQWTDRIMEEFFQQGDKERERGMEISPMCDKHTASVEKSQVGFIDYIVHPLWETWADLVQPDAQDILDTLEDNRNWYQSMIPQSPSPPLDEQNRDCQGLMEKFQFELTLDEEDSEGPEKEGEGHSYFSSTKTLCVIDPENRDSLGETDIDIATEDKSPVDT

Take `CN1CC[C@@]2(CCCN(C(=O)c3ccncc3)C2)C1`: the Potency was > 11.4 µM (inactive) in assay [1] and > 46 µM (inactive) in assay [5]. The result in assay [2], in assay [4], in [6] and in [10] was inactive. Besides, the Potency entry in assay [3], in [7] and in assay [8] was “inactive” each time. Besides, the activity change, negative = inhibition in [9] was 0.0036% (inactive). Besides, the results for the max response in assay [9] (setting [16]) and in assay [9] (setting [17]) were 5.11% and 8.97%, respectively.

Consider `Cc1ccccc1-c1cncnc1NCCc1cnc[nH]1`, for which the Potency in assay [1] is > 11.4 µM (inactive); in assay [12], > 46 µM (inactive); in assay [5] it was > 46 µM (inactive); in assay [13], 0.631 µM (active). The outcome in assay [2], in assay [4], in [6] and in assay [10] was inactive. Further, the activity change, negative = inhibition in assay [11] is -8.8% (inactive); in [9] it was 6.91% (inactive). In addition, the Potency result in assay [7], in [8], in assay [14] and in assay [15] was “inactive” each time. Also, the max response in assay [9] (setting [16]) worked out at 9.82%; in [9] (setting [17]) it was 17.7%.

With `CN1CCN(c2ncc3ncc(=O)n(C)c3n2)CC1`, the Potency in assay [1] is > 11.4 µM (inactive); in [12], > 9.22 µM (inactive); in assay [5] it was > 46 µM (inactive). In addition, the outcome in assay [2], in assay [4], in [6] and in assay [10] was inactive. In addition, the results for the activity change, negative = inhibition in assay [11] and in [9] were 11.5% (inactive) and 3.09% (inactive), respectively. The Potency result in assay [7] and in assay [15] was “inactive” in each case. Also, the max response is -0.0774% in assay [9] (setting [16]) and 1.21% in [9] (setting [17]).

`O=C(Oc1ccccc1)N1CCC2(CCCN(Cc3ccccc3)C2)CC1`: the Potency in [1] was > 11.4 µM (inactive); in assay [5] it was > 46 µM (inactive). The outcome in assay [2], in [4], in [6] and in [10] was inactive. Moreover, the Potency entry in [3], in [7] and in assay [8] was “inactive” in each case. Further, in assay [9], the activity change, negative = inhibition is 2.57% (inactive). The max response in assay [9] (setting [16]) came to 0.129%; in assay [9] (setting [17]) it was 4.78%.

As to `c1cnc(N2CC3(CCNCC3)C2)nc1`, the Potency in [1] is > 11.4 µM (inactive); in assay [5] it was > 46 µM (inactive). The result in assay [2], in assay [4], in [6] and in assay [10] was inactive. The activity change, negative = inhibition was -1.58% (inactive) in [11] and 1.55% (inactive) in [9]. Further, the Potency entry in assay [7] is “inactive”. Moreover, the max response in assay [9] (setting [16]) came out at 11.6%; in [9] (setting [17]), 15.7%.

For `CN1CC[C@@]2(CCCN(C(=O)Oc3ccccc3)C2)C1`, the Potency was > 11.4 µM (inactive) in assay [1] and > 46 µM (inactive) in assay [5]. Moreover, the result in [2], in assay [4], in assay [6] and in assay [10] was inactive. For the same molecule, the Potency entry in assay [3], in assay [7] and in assay [8] was “inactive” in each case. Besides, the results for the activity change, negative = inhibition in assay [11] and in assay [9] were 0.664% (inactive) and 2.41% (inactive), respectively. Moreover, the max response came to 16.8% in [9] (setting [16]) and 22% in [9] (setting [17]).

For `O=C(Nc1cccc(F)c1)N1CC2(CCN(C(=O)Oc3ccccc3)CC2)C1`, the Potency was > 11.4 µM (inactive) in [1], 12.6 µM (active) in assay [3], > 46 µM (inactive) in assay [5] and 12.6 µM (active) in assay [8]. Besides, the outcome in assay [2], in assay [4], in assay [6] and in assay [10] was inactive. Besides, the activity change, negative = inhibition in [11] is 16.5% (inactive); in [9], 5.68% (inactive). Further, the Potency result in assay [7] and in [13] was “inactive” throughout. In addition, the figures for the max response in assay [9] (setting [16]) and in assay [9] (setting [17]) were -9.16% and -1.47%, respectively.

For the origin of these results see PubChem BioAssay (NCATS).
